# The whole screen tested about 69,000 compounds, of which about 8,600 (12%) showed an effect of 50% or more. What follows is part of a selection rich in strong results, with near analogues and random picks from the rest.
# System: Plasmodium berghei
# Assay: Screen against P. berghei liver stage (PbLuc), transformed with Luciferase, at 10uM
# Assay type: functional, HepG2
# Conditions: tested at 10 uM
row,Structure (SMILES),INHIBITION
1,O=C(c1ccccc1)N1C[C@@H]2CCCO[C@@H]2[C@H](N2CCOCC2)C1,49.7%
2,COc1cc(C(=O)Nc2nc(C)no2)cc(OC)c1Br,91.4%
3,COCCn1cnnc1CNc1cc(C)nc2c(C)c(C)nn12,15.5%
4,Cc1noc(C)c1-c1cccc(C2CCNCC2)n1,5.11%
5,Cc1nc2c(c(NCC(c3cccnc3)N3CCOCC3)n1)CCNC2 (stereo unspecified),18.2%
6,CC(=O)N1CCn2c(-c3cccc(F)c3)cnc2C12CCNCC2,24.9%
7,CCn1nnc2c1C(COC)CN(Cc1ccsc1)C2 (stereo unspecified),21%
8,CNC(=O)[C@@H]1C[C@H]2CN(C(=O)c3ccco3)C[C@H]2N1C(C)C,16.4%
9,O=C1NC(=O)c2c3c(nc(O)c21)CCCC3,29.3%
10,Cc1ccc(CC2COc3ccccc3C2)c(N)n1 (stereo unspecified),-6.18%
11,CC(C)Cc1nnc(NC(=O)NC(CCO)c2cccs2)s1 (stereo unspecified),36%
12,NS(=O)(=O)CCN1CCN(c2cc(F)ccc2F)CC1,-6.51%
13,O=C(C1CC1)N1CCCCCC1C1CCN(c2ncccn2)CC1 (stereo unspecified),22.3%
14,Cn1ccc2c(ccn2CC(=O)Nc2ccc(Br)cc2)c1=O,63.5%
15,COc1cc2c(cc1CN1CCn3c(CO)nnc3C1)CCC2,3.91%
16,O=c1ccc(-c2cccs2)nn1CN1CCN(C2CCS(=O)(=O)C2)CC1 (stereo unspecified),-4.52%
17,CCc1ccc(S(=O)(=O)Nc2cn(C)cc(Br)c2=O)cc1,25.3%
18,COCCNC(=O)Cn1cc(OCc2ccccc2F)c(=O)cc1CO,10.5%
19,O=C(CN1CCOC(c2ccc(Cl)c(Cl)c2)C1)NCc1ccco1 (stereo unspecified),21.5%
20,O=c1[nH]c2nc(NCC3CCCO3)ncc2c(=O)n1-c1cccc(F)c1 (stereo unspecified),-26.2%
21,Cn1ccc(C(=O)N2C[C@@H]3OCCN(c4ncccn4)[C@@H]3C2)n1,18.4%
22,O=c1n(CCNCc2ccc(-c3ccccc3)cc2)nc2ccccn12,35.7%

row,Structure (SMILES),INHIBITION
1,COc1cccc(S(=O)(=O)CCN2CCCN(C(C)=O)CC2)c1,45.8%
2,Cn1nccc1CN1CCOC(c2cccc(Nc3ccccn3)n2)C1 (stereo unspecified),78.6%
3,CCC(CC)NC(=O)Cn1cc(-c2ccccc2)cn1,48.4%
4,Cn1cccc1C(=O)NCc1cn2c(n1)CN(CC1CCOC1)CC2 (stereo unspecified),58.4%
5,Cc1cc(C)n(CC2CCCN2C(=O)c2cccc3c2OCCO3)n1 (stereo unspecified),10.85%
6,CC(C)C(=O)NCCc1nc(-c2ccncc2)n[nH]1,28.2%
7,CC(C)N(C)S(=O)(=O)c1ccc2c(c1)CCN(C(=O)c1cnccn1)C2,28.8%
8,Cc1c[nH]nc1C1CCCN(C(=O)Cn2cccn2)C1 (stereo unspecified),2.71%
9,Cc1ncsc1CN1CCn2nc(CCC(=O)N3CCCC3)cc2C1,14.9%
10,c1ccc(-c2cc(CN3CCc4cncnc4C3)on2)cc1,-28%
11,Cc1noc(C2CCC3(CCN(C(=O)c4cnn(C)c4)CC3)O2)n1 (stereo unspecified),44.1%
12,CCSCC(C)NCc1cc(-c2ccco2)on1 (stereo unspecified),13.7%
13,O=S(=O)(N1CCOCC1)N1CCOC(CCc2ccccc2)C1 (stereo unspecified),-23.4%
14,O=C1CO[C@H]2CN(Cc3cccc4[nH]ccc34)C[C@@H]2N1C1CCOCC1,26.8%
15,CC(C)c1ncc2c(n1)CN(Cc1nc(-c3cccnc3)no1)CC2,33.7%
16,Cc1nc(N2CCCC2)nc2c1CCN(C(=O)c1ccoc1C)CC2,3.17%
17,O=c1c2c(ncn1CCO)nc1n2CCC1,1.98%
18,COCc1nc(CNc2cc(C)on2)cs1,51.7%
19,CN(C)Cc1nc(C2(NC(=O)Nc3ccccc3)CCCC2)no1,-20.1%
20,Cc1nc(CCNC(=O)CC2CCN(C(C)C)CC2)sc1Cl,60.9%
21,Cc1cc2nc(SCC(=O)N3CCOCC3)n(CCC(C)C)c(=O)c2[nH]1,45.8%
22,CCOCC(O)CN1CCN(C(=O)Cc2ccc3c(c2)CCC3)CC1 (stereo unspecified),51.5%

row,Structure (SMILES),INHIBITION
1,O=C(c1ccccc1F)N1CCN(CCCn2cncn2)CC1,32.3%
2,CC(C)c1cc(C(=O)N2CCN(Cc3ccco3)CC2)n[nH]1,14.3%
3,CCC(CN1CCN(C)CC1)NC(=O)C1(c2cccc(F)c2)CC1 (stereo unspecified),37.5%
4,CCn1cc(NC(=O)NCCc2ccc3c(c2)OCO3)cn1,-23.9%
5,COc1ccc(CCC(=O)Nc2ccncc2C)cc1,12.8%
6,COc1ccc(C2c3c(n[nH]c3C)N=C3COC(=O)C32)cc1OC (stereo unspecified),-2.37%
7,COc1ccc2cc(NC(=O)CCNc3nc(C)cc(C)n3)cnc2c1,73%
8,CCCc1nc(C)c(C(=O)Nc2cccc(C)n2)s1,1.45%
9,O=C(CCCn1cncn1)N1CCC2(CC1)[C@H](O)C[C@@H]2OCCO,54.4%
10,Cc1cccc(CNC2(CCO)CCOCC2)c1C,27.3%
11,CC(C)n1c(C(=O)N2CCCC2)nc2c1CCN(c1ncccn1)C2,33.4%
12,CCn1c(=O)[nH]c2cn(-c3cccc(Cl)c3)c(=O)n21,-35.5%
13,CN1CCC(N(C)C(=O)c2cnn(-c3cc(F)ccc3F)c2N)CC1,39.2%
14,O=C(O)COc1ccccc1CN1CCCC1c1cnccn1 (stereo unspecified),47.2%
15,Cc1nn(C)c(C)c1S(=O)(=O)N1CC[C@H]2O[C@@H](C)C[C@H]2C1,17.4%
16,Cc1ccc(N2N=C(C(N)=O)S(=O)(=O)c3cccnc32)cc1,41.5%
17,O=C1CSC(C(F)(F)F)c2c(O)nn(C3CCCC3)c2N1 (stereo unspecified),13.1%
18,Cc1nn2c(NC(=O)CSc3ncccn3)csc2nc1=O,3.77%
19,Cc1noc(C)c1CN1CCn2nc(CCC(=O)N3CCCC3)cc2C1,19.3%
20,CC(C)(C)c1nc(CC(=O)N2CCCC(n3cncn3)C2)cs1 (stereo unspecified),47.65%
21,Cc1cc(NC(=O)c2ccc(C)c(F)c2)[nH]n1,-30.8%
22,CCc1nc(N2CCCC(CCCOC)C2)c2cnn(C)c2n1 (stereo unspecified),49.4%

row,Structure (SMILES),INHIBITION
1,CC(C)Cc1nc(CSC2CCCN(c3cnn(C)c3)C2=O)no1 (stereo unspecified),20.1%
2,CN(Cc1cccs1)C(=O)CS(=O)(=O)Cc1ccc(Cl)c(Cl)c1,62.2%
3,COc1ccc(C(=O)N(C)Cc2nnc3ccccn23)cc1,-35.7%
4,Cc1nc(C(=O)N(C)C2CC(=O)N(Cc3ccccc3)C2=O)cs1 (stereo unspecified),8.51%
5,CN(c1ccncn1)C1CC2(CCN(C(=O)c3cccn3C)C2)C1 (stereo unspecified),15.9%
6,CCC(CC(=O)Nc1ccc2c(c1)CC(=O)N2)c1ccccc1 (stereo unspecified),49.1%
7,Cc1ccc(C(=O)NC2CCN(Cc3nc(CC(C)C)no3)CC2)s1,18.6%
8,CS(=O)(=O)N1CC[C@]2(O)CCN(c3ccnc(N)n3)C[C@@H]2C1,20.8%
9,OCCn1cc(CN2CCN(CCOc3ccccc3)CC2)cn1,37.5%
10,Cc1nc(Nc2ccc(Cl)cn2)sc1C(=O)NC(C)C,-86.5%
11,NC(=O)c1ccc2c(c1)nc1n2CCN(Cc2cccnc2)C1,54%
12,Cc1ccc(CN2CC[C@H]3[C@@H]2CCC(=O)N3CCN2CCCC2)s1,32.4%
13,CN(Cc1cccnc1)C[C@@H]1OC[C@H]2CN(C(=O)C3CC3)CC[C@H]21,76.2%
14,CCc1nnc(NC(=O)NCCN(C)C(=O)OC(C)(C)C)s1,1.98%
15,CN(C)S(=O)(=O)N1CCN(C(=O)OC(C)(C)C)CC12CCCCC2,27.5%
16,COc1ccc(C(C)NC(=O)Cn2ccc(=O)n(C)c2=O)cc1OC (stereo unspecified),31.9%
17,Cc1nc(CN(C)C2CCN(CC3CCCCC3)C2)no1 (stereo unspecified),63.4%
18,O=C(c1ccc[nH]1)N1CCN(Cc2ccncc2)c2ncccc2C1,23.3%
19,Cc1ccc(C(=O)NS(=O)(=O)c2ccccc2Cl)c(=O)[nH]1,35.9%
20,COCCN1CCCn2c(nc(Cn3cncn3)cc2=O)C1,13.6%
21,Cc1cccc(-c2nc(CNC3CCc4nc(C)nn4C3)no2)c1 (stereo unspecified),19.6%
22,CNC(=O)C1CCN(Cc2nc(-c3ccc(SC)cc3)oc2C)C1 (stereo unspecified),-2.5%

row,Structure (SMILES),INHIBITION
1,Cc1cc(C)c(CNC(=O)NCc2ccc3c(c2)CCC3)c(=O)[nH]1,30.2%
2,Cc1ncc(CNC(=O)NCC(C)Oc2ccccc2F)s1 (stereo unspecified),-47.3%
3,C=C(C)CN1CCN(Cc2cnc(-c3ccccc3C)nc2)CC1,9.93%
4,Cc1cc2ccccc2n1CC(=O)Nc1ccnn1CC1CCOC1 (stereo unspecified),40.7%
5,COc1cc(C)nc(N2CCN(C(=O)CSC)CC2)n1,-64.85%
6,CS(=O)(=O)c1ccc(-c2cnc(C3CCCN3)cn2)cc1 (stereo unspecified),45.95%
7,CCc1noc(CS(=O)(=O)Cc2nc(Cc3ccccc3)no2)n1,25.5%
8,Cc1n[nH]c(C)c1CCC(=O)N(C)Cc1cn[nH]c1-c1ccc(F)cc1,11.8%
9,Fc1cnc(N2CCCC3(CN(Cc4cccs4)CCO3)C2)nc1 (stereo unspecified),32.5%
10,CN1[C@@H](C(=O)NCC2CC2)C[C@H]2CN(Cc3ccsc3)C[C@H]21,-14.7%
11,Cc1cccc(C(=O)N2CCO[C@H]3[C@H](OCCN(C)C)CC[C@@H]32)n1,54%
12,CNC(=O)[C@@H]1COC[C@H]2CN(C(=O)COc3ccccc3)C[C@H]21,63%
13,Cc1nc(C)c(CC(=O)Nc2nnc(C(C)C)s2)c(=O)[nH]1,25.75%
14,Fc1ccc(CN2CCC(c3n[nH]c4nccnc34)CC2)cc1F,35.3%
15,O=C1CC(N(C(=O)CCc2cc(F)ccc2F)C2CC2)C(=O)N1 (stereo unspecified),22.2%
16,CCc1ccc(CN2CCOC(Cc3cccc(F)c3)C2)nc1 (stereo unspecified),22%
17,COCCCN1CCCC(c2nccn2CC2CCC2)C1 (stereo unspecified),42.8%
18,CN1C(=O)CC(c2cnn(C)c2)C12CCN(C(=O)c1ccnnc1)CC2 (stereo unspecified),57.9%

# From ChEMBL document CHEMBL4513216, “Probing the Open Global Health Chemical Diversity Library for Multistage-Active Starting Points for Next-Generation Antimalarials” (ACS Infect Dis, 2020)
